Screens from PubChem BioAssay.
pPAFAH FP inh – inhibitors of human plasma PAF acetylhydrolase (pPAFAH); 1.5% of 330,000 active; Q13093; recombinant pPAFAH, FP-rhodamine probe fluorescence polarization; AID 463082; inhibition, % at 3.39 µM;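 active = inhibition above the mean inhibition across the screen plus 3 SD, cut at about 25% in these data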;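 note: inhibitors block binding of the rhodamine activity-based probe so polarization drops; 0% = enzyme with DMSO and 100% = wells lacking pPAFAH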
PAFAH2 FP inh – PAFAH2 (human) inhibition | Q99487 | AID 492956 | recombinant PAFAH2, FP-rhodamine activity probe, fluorescence polarization | inhibition, % at 3.39 µM | 0.99% of 340,000 active;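 active = inhibition above the mean over all tested compounds plus 3 SD, cut at about 30% in these data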;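 note: inhibitors block probe labeling of enzyme so polarization drops; 0% = enzyme with DMSO and 100% = wells lacking PAFAH2 protein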
PAFAH1B2 FP inh – PAFAH1B2 (human) inhibition. P68402. recombinant PAFAH1B2, FP-rhodamine activity probe, fluorescence polarization. inhibition, % at 3.39 µM. 1.2% of 340,000 active. AID 492953;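 active = inhibition above the mean of all tested compounds plus 3 SD, cut at about 24% in these data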;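 note: 0% = enzyme with DMSO and 100% = wells lacking PAFAH1B2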
PME-1 inh – blocks human protein phosphatase methylesterase 1; Q9Y570; recombinant PME-1, FP-Rh probe fluorescence polarization; inhibition, % at 5.9 µM; 0.53% of 320,000 active;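 active = inhibition above the campaign mean of all compounds plus 3 SD, cut at about 26% in these data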;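 note: competitive labeling of PME-1 active site by serine hydrolase directed probe; 0% = PME-1 with DMSO and 100% = wells lacking PME-1 enzyme; inhibitors block probe labeling so polarization falls and inhibition rises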
Target sequence (Q9Y570 whole entry, looked up): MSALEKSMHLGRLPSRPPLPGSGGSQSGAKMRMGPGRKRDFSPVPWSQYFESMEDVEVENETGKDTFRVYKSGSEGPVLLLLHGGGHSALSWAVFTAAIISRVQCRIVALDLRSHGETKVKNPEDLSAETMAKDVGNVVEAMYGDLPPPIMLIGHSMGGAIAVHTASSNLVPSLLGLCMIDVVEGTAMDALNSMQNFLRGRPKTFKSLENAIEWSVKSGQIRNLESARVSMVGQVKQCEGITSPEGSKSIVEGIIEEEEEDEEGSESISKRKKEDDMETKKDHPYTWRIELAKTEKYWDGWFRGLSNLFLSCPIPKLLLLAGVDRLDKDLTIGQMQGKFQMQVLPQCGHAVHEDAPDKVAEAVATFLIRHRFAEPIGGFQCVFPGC
PAFAH1B3 FP inh – blocks human PAF acetylhydrolase 1B catalytic subunit 3. 0.28% of 340,000 active. AID 492972. Q15102. inhibition, % at 3.39 µM. recombinant PAFAH1B3, FP-rhodamine probe, fluorescence polarization;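 active = inhibition above the screen-wide average of all tested compounds plus 3 SD, cut at about 25% in these data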;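 note: 0% = enzyme with DMSO only and 100% = wells lacking PAFAH1B3 protein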
Fam108B counter – Fam108B inhibition, counter-screen for RBBP9 inhibitors | recombinant Fam108B, FP-Rh probe fluorescence polarization | inhibition, % at 9.51 µM | 0.33% of 300,000 active | AID 1947;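 active = inhibition above the screen mean inhibition plus 3 SD, computed separately per campaign, cut at about 18% in these data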;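 note: inhibitors lower polarization as less probe binds the enzyme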
PAFAH2 FP conf – confirmation of human PAFAH2 inhibitors; shares compounds with PAFAH2 FP inh; inhibition, % at 3.39 µM; 65% of 2,300 active; recombinant PAFAH2, FP-rhodamine activity probe, fluorescence polarization;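 active = mean inhibition over three repeats above a set limit taken from the earlier primary screen, cut at about 30% in these data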;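 note: inhibitor blocks binding of rhodamine activity probe so polarization falls; 0% = enzyme with DMSO and 100% = wells lacking PAFAH2 protein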
Starred values were filed as active, the others as inactive. Only some compounds are listed: those with a hit (about 2.9% of all), similar ones and a draw of the others.

What do the screens show for `Cc1cc(S(=O)(=O)N2CCCCC2)ccc1OCC(=O)Nc1ccccc1`?
pPAFAH FP inh: -1; PAFAH2 FP inh: 5; PAFAH1B2 FP inh: 2; PME-1 inh: -1; PAFAH1B3 FP inh: -3; Fam108B counter: -1

What do the screens show for `CCCCN(C(=O)c1ccc([N+](=O)[O-])o1)c1c(N)n(CCCC)c(=O)[nH]c1=O`?
pPAFAH FP inh: 1; PAFAH2 FP inh: 3; PAFAH1B2 FP inh: 2; PME-1 inh: -4; PAFAH1B3 FP inh: 2; Fam108B counter: -3

Results for CSc1ncccc1C(=O)OCC(=O)NC1CCCCC1 ?
pPAFAH FP inh: 2; PAFAH2 FP inh: 38*; PAFAH1B2 FP inh: -4; PME-1 inh: -3; PAFAH1B3 FP inh: -6; PAFAH2 FP conf: 36*

How did CCOC(=O)c1c(S(=O)(=O)N2CCN(c3ccc(F)cc3)CC2)c(C)n(C)c1C do in these assays?
pPAFAH FP inh: 3; PAFAH2 FP inh: 7; PAFAH1B2 FP inh: 4; PME-1 inh: -1; PAFAH1B3 FP inh: 7; Fam108B counter: -1

How did O=C1/C(=C/c2ccccn2)SC(=S)N1Nc1ncc(C(F)(F)F)cc1Cl do in these assays?
PAFAH2 FP inh: 37*; PAFAH1B2 FP inh: 19; PAFAH1B3 FP inh: 11; PAFAH2 FP conf: 18

How did N#Cc1ccccc1NC(=O)COC(=O)c1c[nH]c2ccccc12 do in these assays?
PAFAH2 FP inh: 69*; PAFAH1B2 FP inh: -4; PAFAH1B3 FP inh: -5; PAFAH2 FP conf: 67*

How did CCOc1ccc2oc(C(=O)OCC(=O)NC3CCCC3)c(C)c2c1 do in these assays?
pPAFAH FP inh: 14; PAFAH2 FP inh: 55*; PAFAH1B2 FP inh: 3; PME-1 inh: 0; PAFAH1B3 FP inh: 1; PAFAH2 FP conf: 32*

Results for O=C1/C(=C\c2ccccn2)SC(=S)N1Nc1ncc(C(F)(F)F)cc1Cl ?
pPAFAH FP inh: -5; PAFAH2 FP inh: 34*; PAFAH1B2 FP inh: 10; PME-1 inh: 4; PAFAH1B3 FP inh: 12; Fam108B counter: -5; PAFAH2 FP conf: 26

Results for N#CCC(=O)N/N=C\c1ccccc1OC/C=C/c1ccccc1 ?
pPAFAH FP inh: -6; PAFAH2 FP inh: -5; PAFAH1B2 FP inh: -4; PME-1 inh: -5; PAFAH1B3 FP inh: 1; Fam108B counter: -10

How did CCSC(=Nc1ccccc1)N1CCOCC1 do in these assays?
pPAFAH FP inh: 2; PME-1 inh: 4; Fam108B counter: -2

Results for CCOC(=O)c1c(NC(=O)CSc2nc3ccc(C)cc3[nH]2)sc2c1CC(C)(C)NC2(C)C ?
pPAFAH FP inh: 8; PAFAH2 FP inh: -3; PAFAH1B2 FP inh: -3; PME-1 inh: -17; PAFAH1B3 FP inh: 3; Fam108B counter: -2

Results for Cc1ccc(NC(=O)COC(=O)c2ccc(CN3CCCC3=O)cc2)cc1C ?
PAFAH2 FP inh: 92*; PAFAH1B2 FP inh: 0; PAFAH1B3 FP inh: 9; PAFAH2 FP conf: 85*

How did Cc1ccc(-c2cnc(SCCNC(=O)c3ccco3)[nH]2)cc1 do in these assays?
pPAFAH FP inh: 0; PAFAH2 FP inh: 7; PAFAH1B2 FP inh: -1; PME-1 inh: -4; PAFAH1B3 FP inh: -1; Fam108B counter: 1

What do the screens show for `COc1cc(NC(=O)COC(=O)C=C(C)C)c(C)cc1[N+](=O)[O-]`?
pPAFAH FP inh: 8; PAFAH2 FP inh: 61*; PAFAH1B2 FP inh: -2; PME-1 inh: 1; PAFAH1B3 FP inh: 9; Fam108B counter: 5; PAFAH2 FP conf: 28

What do the screens show for `CC(Oc1ccccc1)C(=O)Nc1nnc(S(=O)(=O)N2CCCCC2)s1` (stereo unspecified)?
pPAFAH FP inh: 2; PAFAH2 FP inh: 6; PAFAH1B2 FP inh: 9; PME-1 inh: -3; PAFAH1B3 FP inh: 4; Fam108B counter: -1

Results for Cc1ccc(NC(=O)COC(=O)c2c[nH]c3ccccc23)cc1C ?
pPAFAH FP inh: 19; PAFAH2 FP inh: 71*; PAFAH1B2 FP inh: 4; PME-1 inh: -2; PAFAH1B3 FP inh: 4; PAFAH2 FP conf: 71*
